Test results: PubChem BioAssay AID2275 (Broad Institute, 2010)
Screen size: about 30,000 compounds; about 190 (0.63%) were called active. Many of the other results were omitted from the sample, so actives are more common in it than they were. Unmarked numbers belong to inactive results. Rule as the data show it: active = viability loss activity score above about 50%; inconclusive = no clear call, values can overlap the other calls; inactive = below about 35%.

Assay: cytotoxicity in HRASV12-transformed BJ fibroblasts – cell-based, luminescence, CellTiterGlo ATP, primary screen (AID 2275);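 also: higher score means fewer live cells and less ATP luminescence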
Details: BJeLR fibroblasts viability, 48 h, hits give high values, HRASV12, hTERT and SV40 LT/ST transformed, concentration not given here
`CCCn1cc(SCC(=O)N2CCc3ccccc32)c2ccccc21` gave a viability loss activity score of 1.29%. For `Nc1cc(=O)[nH]c2nnc(SCc3ccc(Br)cc3)n12`, the viability loss activity score was -1.86%. For `C[C@@H]1CN([C@H](C)CO)C(=O)c2cccc(NS(=O)(=O)c3ccc(F)cc3)c2O[C@@H]1CN(C)C(=O)Nc1ccc(F)cc1`, the viability loss activity score was 3.97%. `CCn1cc(C(=O)NC2CCCC(C)C2C)c2cc(OC)c(OC)cc2c1=O` (centres undefined) showed a viability loss activity score of 2.08%. `CC1=C(C(=O)OCc2ccccc2)OC(N)=C(C#N)C1c1ccc(F)cc1` (centres undefined) gave a viability loss activity score of 1.52%. `COC(Cn1c(SCC(=O)c2cccc(C(F)(F)F)c2)nnc1-c1ccc(Cl)cc1)OC` gave a viability loss activity score of 2.18%. Work on `COCc1cc(C)nc2sc(C(N)=O)c(N)c12` yielded a viability loss activity score of 6.31%. Work on `CC(C)(C)c1ccc(/C=C/C(=O)NCCCn2ccnc2)cc1` yielded a viability loss activity score of 0.598%. `CC1=C(C(=O)OC2CC(C)CCC2C(C)C)C(c2ccc(Br)cc2)n2nnnc2N1` (centres undefined) gave a viability loss activity score of -1.4%. `CCN(C(=O)c1coc(=O)c2ccccc12)c1cccc(C(F)(F)F)c1` showed a viability loss activity score of 0.65%. `NNC(=O)CN1C(c2ccc(Cl)cc2)=Nc2ccc(Cl)cc2C1c1ccccc1` (centres undefined) showed a viability loss activity score of 4.53%. Work on `N#Cc1c(-c2ccccc2)c(-c2ccccc2)nn(CC(=O)NN)c1=O` yielded a viability loss activity score of 26.9%. `CCOC(=O)c1cc2c(C)n(-c3ccccc3)c(C)c2cc(C(=O)OCC)c1=O` gave a viability loss activity score of -1.14%. In the case of `O=C(c1ccccc1)c1cnn(-c2ccc(Cl)cc2)n1`, the viability loss activity score is reported as 14.6%. For `COCC(=O)NCc1nn(-c2ccccc2)nc1C`, the viability loss activity score was 1.49%. `O=c1cc(N2CCN(c3ccccc3)CC2)[nH]c(=O)n1-c1ccc(Cl)cc1` showed a viability loss activity score of 2.58%. `CCCN(CCC)Cc1c(O)ccc2c(=O)c(-c3ccccc3)coc12` gave a viability loss activity score of 3.33%. For `CC(C)(C)C1=CC(=Nc2ccccc2N)C=C(C(C)(C)C)C1O` (centres undefined), the viability loss activity score was -0.524%. `CCN1C(=O)c2cccc3c(NC(=S)NC(=O)c4ccccc4)ccc1c23` showed a viability loss activity score of 2.04%. Work on `Cc1noc(C)c1NC(=O)Nc1ccc2c(c1)C(=O)N([C@H](C)CO)C[C@H](C)[C@H](CN(C)Cc1ccc(-c3ccccc3)cc1)O2` yielded a viability loss activity score of -1.86%. In the case of `Cc1ccc2oc(=O)c3cc(C(=O)NC4CCCC4)sc3c2c1`, the viability loss activity score is reported as 4.55%. In the case of `C=CC[C@H]1Cc2ccccc2[C@H](CC=C)N1`, the viability loss activity score is reported as 5.12%. `CCOC(=O)c1c(C)n(C)c2ccccc12` gave a viability loss activity score of 1.79%. For `O=C(Nn1cnc2ccccc2c1=O)c1ccccc1`, the viability loss activity score was 3.68%.
